KB-V1 MDR tox: qHTS assay for MDR1-selective chemotherapeutics: Primary screen using the drug-selected MDR subline cells KB-V1; KB-V1 MDR cells viability, CellTiter-Glo, 72 h; Potency, µM (titrated, usually from 46.1 µM), actives largely listed as cytotoxic; 3.4% of 400,000 active; further: on the % scale 0 is the no-effect control and ±100 the full control effect; nearly all actives have a fitted effect of over 60% in size
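In this primary screen, KB-V1 cells overexpressing P-gp are incubated with library compounds (lowest to highest concentration) for 72 h at 37 degrees C before a luminescent ATP viability read.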
HT1080 IDH1KD tx: qHTS for induction of synthetic lethality in tumor cells producing 2HG: qHTS for the HT-1080-IDH1KD cell line; AID 686971, 2013; Potency, µM (highest dose often 46.1 µM), for the others: top-dose activity, negative = toxicity, most hits filed as cytotoxic; 2% of 360,000 active; HT-1080 IDH1 knockdown viability, ATP luminescence, 48 h;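 further: 0% = DMSO wells and -100% = cell-free medium wells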
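Viability of IDH1-knockdown HT-1080 fibrosarcoma cells was assessed by CellTiter-Glo after 48 h at 37 °C with titrated compound; concentration-effect curves were classified by fit quality and response size.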
MCF10A rereplic: A quantitative high throughput screen for small molecules that induce DNA re-replication in MCF 10a normal breast cells; Potency, µM (top dose mostly 46.1 µM), for the others: at the top dose activity, positive = re-replication, most hits filed as activators; MCF 10A DNA re-replication, Hoechst nuclear intensity, 48 h; 2.9% of 350,000 active; AID 624296, 2012; further: % of control where 0% means no effect; nearly all actives have a fitted effect of over 50% in size
HT1080-NT tox: qHTS for induction of synthetic lethality in tumor cells producing 2HG: qHTS for the HT-1080-NT fibrosarcoma cell line. HT-1080-NT fibrosarcoma viability, CellTiter-Glo ATP luminescence, 48 h. Potency, µM (top dose mostly 46.1 µM), inactives show at the top dose activity, negative = less viability, usual class: cytotoxic. 1.6% of 360,000 active;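 further: NT is the 2HG producing partner of a matched IDH1 knockdown line; 0% = DMSO-treated cells and -100% = media-only wells without cells; nearly all actives have a fitted effect of over 55% in size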
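750 cells/well, RPMI + 5% FBS; 2 h settle, compound pin-transfer, 48 h at 37 degrees C. CellTiter-Glo 10 min RT, luminescence. Normalized to DMSO and media-only wells.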
KB-3-1 cytotox: qHTS assay for MDR1-selective chemotherapeutics: Primary screen using the parental adenocarcinoma cell KB-3-1. KB-3-1 viability, CellTiter-Glo ATP luminescence, 72 h. Potency, µM (titrated, usually from 46.1 µM), most hits filed as cytotoxic. 1.4% of 400,000 active; further: on the % scale 0 is the no-effect control and ±100 the full control effect; nearly all actives have a fitted effect of over 60% in size
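Viability of parental KB-3-1 cells, measured by CellTiter-Glo luminescence, followed a 72 h incubation at 37 °C with pinned compounds in phenol-red-free DMEM containing 10% FBS.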
SW480 rereplic: A quantitative high throughput screen for small molecules that induce DNA re-replication in SW480 colon adenocarcinoma cells; AID 624297, 2012; Potency, µM (doses to about 46.1 µM), without a hit: top-dose re-replication activation, hits mostly activators; 1.8% of 340,000 active; SW480 DNA re-replication, Hoechst DNA content imaging, 48 h; further: % of control where 0% means no effect; nearly all actives have a fitted effect of over 55% in size
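Hoechst fluorescence of nuclei (405 nm excitation, 500-530 nm emission) measured by plate-scanning imager after 48 hr compound exposure at 37 C; re-replication scored as increased number of nuclei with elevated intensity.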
* = called active by the depositor; i = inactive; ? = inconclusive; · = not tested or not shown; [ ] = remark or other dose. Only some compounds are listed: those with a hit (about 7.9% of all), similar ones and a draw of the others. The call rests on the fitted dose curve; in most records, active means well fitted curve in the direction sought with a large enough effect; inconclusive means small, poorly fitted or top-dose-only effect, or another doubt; inactive means no such curve, though single readings can be large; an effect the other way counts as inactive or inconclusive. Potency means the concentration at half of the fitted maximal effect.

SMILES	KB-V1 MDR tox	HT1080 IDH1KD tx	MCF10A rereplic	HT1080-NT tox	KB-3-1 cytotox	SW480 rereplic
COC(=O)c1ccc(NC(=O)CSC2=Nc3ccccc3C3CC=NN23)cc1 (configuration not stated)	16µM*	-3%	-1%	-7%	i	-5%
CC(C)C1C(=O)N(Cc2cn(CCC3OCCO3)nn2)CCS(=O)(=O)N1Cc1ccc(-c2ccc(Cl)cc2)cc1 (configuration not stated)	16µM*	?	·	18µM*	?	·
Cc1cc(N2CCC(C(=O)NCCC(C)C)CC2)n2nc(C)c(-c3ccc(Cl)cc3)c2n1	i	·	·	·	i	·
Cc1c(C)n(C)c2ccc(C(=O)NCCc3ccc(Cl)cc3)cc12	i	·	·	·	i	·
Cc1ccc(CNC(=O)c2ccc(CS(=O)(=O)Cc3ccc(F)cc3)o2)cc1	i	·	·	·	i	·
O=C(c1ccc(S(=O)(=O)c2ccc(F)cc2)c([N+](=O)[O-])c1)N1CCCCCC1	8.2µM*	?	?	-21%	i	?
C[C@H](NC(=O)c1cc2c([nH]c3ccccc32)c(-c2ccccc2)n1)C(=O)O	?	-1%	-16%	-15%	i	-5%
CC(C)c1cc(C(C)C)c(S(=O)(=O)NNC(=O)c2ccncc2)c(C(C)C)c1	15µM*	21%	0%	18%	i	-129%
COc1ccccc1CNC(=O)CN1C(=O)CCc2cc(S(=O)(=O)N3CCOCC3)ccc21	i	·	·	·	i	·
O=C(Nc1ccccc1)N1CCn2c(nc3ccccc32)C1	23µM*	7%	15%	20%	i	0%
C[n+]1cccc2ccc3c(c21)OC(N)=C(C#N)C3c1ccccc1 (configuration not stated)	i	?	-10%	?	i	2%
COc1ccc(S(=O)(=O)NCCc2sc(-c3cccc(C)c3)nc2C)cc1	?	·	·	·	i	·
Cc1sc2ncnc(N/N=C/c3cccc(O)c3)c2c1C	i	?	5%	?	i	2%
CC1CCN(c2ccc(NC(=S)NC(=O)c3ccc(-c4cccc([N+](=O)[O-])c4)o3)cc2)CC1	i	6.3µM*	19%	?	i	?
FC(F)(F)c1cccc(Cn2nnnc2-c2cc(Cl)cc(Cl)c2)c1	i	-10%	2%	-19%	i	-2%
COc1ccccc1NS(=O)(=O)c1cc(NC(=S)Nc2cc(C)cc(C)c2)ccc1Cl	15µM*	10%	5%	11%	?	9%
O=C(Nc1cccc(Cl)c1)C1C2CCC3C(CCC21)C3(Cl)Cl (configuration not stated)	21µM*	?	-7%	?	?	7%
O=C(NCc1ccccc1)NC1(C(=O)N2CCN(c3ncccn3)CC2)CCCCC1	i	0%	23µM*	1%	i	4%[9.22 µM]
Cn1cc(-c2cc3n(n2)CCC(=O)N3CC(=O)NCc2ccccc2)c2ccccc21	i	·	·	·	i	·
Nc1cc(N)cc(N)c1	i	·	·	·	i	·
COCCn1c(-c2ccccc2)cnc1SCC(=O)Nc1cccc2ccccc12	5.2µM*	-6%	?	-7%	i	8%
COc1ccc(NC(=O)CSc2nc3nc(C)c(Cc4ccccc4)c(C)n3n2)cc1OC	i	·	·	·	i	·
COc1cc2c(cc1OC)-c1nc3ccccc3c(=O)n1C(C)(C)C2	9.2µM*	-17%	-6%	-5%	i	-2%
Cc1ccc(NC(=O)Cn2c(=O)ccc3cc(S(=O)(=O)N4CCCC4)ccc32)cc1N(C)C	i	·	·	·	i	·
CCCCNC(=O)CCCn1c(=O)c2ccccc2n(Cc2ccccc2C)c1=O	i	·	·	·	i	·
SMILES	KB-V1 MDR tox	HT1080 IDH1KD tx	MCF10A rereplic	HT1080-NT tox	KB-3-1 cytotox	SW480 rereplic
CC(=O)Nc1ccc2c(c1)Cc1c-2cc(Cl)c(NC(C)=O)c1Cl	i	-5%	8%	2%	i	-8%
Cc1cccc(C)c1N=Cc1c(O)n(-c2nccs2)c(=O)c2ccccc12	23µM*	1%	3%	-5%	i	1%
COCCN(Cc1cc2cc(C)cc(C)c2nc1Cl)C(=O)Nc1ccccc1	5.8µM*	7.1µM*	6%	10µM*	?	?
CCC(C(=O)NCc1ccccc1)n1c(CSCCOc2ccccc2)nc2ccccc21 (configuration not stated)	?	-4%	·	3%	i	·
COc1ccc(OC)c(CNC(=O)COc2cc(=O)n(C)c3ccccc23)c1	18µM*	-4%	7%	1%	i	2%
COc1ccc(Cl)cc1NC(=O)CN(C)S(=O)(=O)c1ccc2c(c1)CCCN2C(C)=O	i	·	·	·	?	·
CCOc1ccc(CN2C(=O)c3ccccc3Sc3ccc(C(=O)N4CCN(C)CC4)cc32)cc1	i	·	·	·	i	·
Oc1c(C(c2ccccn2)N2CCC(Cc3ccccc3)CC2)cc(Cl)c2cccnc12 (configuration not stated)	2.6µM*	21µM*	16µM*	?	?	?
O=C(Nc1ccc(S(=O)(=O)N2CCOCC2)cc1)c1ccc([N+](=O)[O-])s1	?	-3%	13µM*	-2%	5.2µM*	i
Cc1cc(=O)[nH]c(SCc2ccccc2)n1	i	0%	0%	-4%	i	9%
O=C(NC(c1ccccc1)c1ccsc1)C1CCN(Cc2ccc(Oc3ccccc3)cc2)CC1 (configuration not stated)	i	15µM*	·	18µM*	i	·
CC(Oc1ccc(Br)cc1Cl)C(=O)Nc1ccncc1 (configuration not stated)	i	16µM*	?	?	?	-29%
Cc1ccc(S(=O)(=O)c2cnc(SCC(=O)Nc3ccccc3C(F)(F)F)[nH]c2=O)cc1C	i	·	·	·	i	·
CCN(c1ccccc1)S(=O)(=O)c1ccc2c(c1)CC(C)N2C(=O)C1CC1 (configuration not stated)	i	-5%	7%	-2%	i	-2%
Nc1cc2ccncc2c2ccccc12	?	0%	21µM*	-7%	i	?
O=C(c1ccccc1)c1ccc2nc(-c3ccco3)c(-c3ccco3)nc2c1	?	18µM*	?	?	i	?

Assay outcomes: PubChem, National Center for Advancing Translational Sciences (NCATS)
